Inconclusive results are not listed. A number with no mark means an inactive call. Active and inactive are the calls of the source. Calls come from the whole dose curve; as a rule, active = well fitted cell-killing curve with a large enough effect; inconclusive = small, poorly fitted or top-dose-only effect; inactive = flat fitted curve, though single readings scatter.
test: qHTS of pediatric cancer cell lines to identify multiple opportunities for drug repurposing: Primary screen for RD cells (AID 1347104); settings: RD rhabdomyosarcoma viability, CellTiter-Glo luminescence, 48 h; series mostly up to 46 µM; activity change, negative = cytotoxic: at the top concentration; note: nearly all actives have a fitted effect of over 55% in size
Text: Drug repurposing or repositioning has been offered as a strategy for drug development in oncology programs. This approach has special potential for childhood cancers and other rare or orphan diseases, where the expected return on new drug development has been a disincentive to pharmaceuticals. […] In this project we exploit the poly-pharmacology of drugs to discover new indications via phenotypic screening of a panel of 19 well-characterized cell lines derived from solid tumors seen in children and adolescents. The goal is to identify approved drugs with previously unrecognized anticancer properties that has the potential to reveal new mechanisms and biological processes involved in carcinogenesis or drug resistance. We employed a titration-based paradigm (quantitative high-throughput screening or qHTS), where all compounds were tested at multiple concentrations for their effect on cell viability. Concentration-response curves (CRCs) were derived directly from the primary screen, and both potency and efficacy values were used to identify compounds with robust bioactivity profiles. We screened the NIH Chemical Genomics Center (NCGC) Pharmaceutical Collection (NPC) and Mechanism Interrogation Plate (MIPE) small molecule collections of approved and investigational compounds against these cell lines; and measured metabolically active cells after 48 hours of compound treatment as a proxy for cell viability. […] Assay Submitter: Nathalia J. Martinez, National Center for Advancing Translational Sciences, National Institutes of Health, Rockville, MD, USA; email: natalia.martinez@nih.gov Shen, M et al. Quantitative high-throughput phenotypic screening of pediatric cancer cell lines identifies multiple opportunities for drug repurposing. Oncotarget 2017 Dec 19;9(4):4758-4772. PMID 29435139.
The cells were obtained from University of North Carolina (UNC), Pediatric Preclinical Testing Program (PPT), and Coriell Institute (CI). qHTS cell viability assay: Cells were assayed in growth media at a density of 500-1,000 cells/well. Five microliters of cells were dispensed into 1,536-well, white, solid-bottom, TC-treated plates (Greiner Bio One) using a multidrop dispenser and incubated at 37 degrees C, 5% CO2, under a humidified atmosphere for 5 hours. Twenty-three nanoliters of compounds and controls (neutral control DMSO or positive control bortezomib at final concentration of 2.3 µM) were subsequently transferred by Kalypsys pintool. For primary screens, the MIPE collection was tested at 11-point dilutions (final concentrations range from 0.78 nM to 46 µM) and the NPC collection at 8-point dilutions (final concentrations range from 0.59 nM to 46 µM). Compounds tested in follow-up screens were assayed at 11-point dilutions. Cells were incubated for 48 hours, followed by addition of 3 µL of CellTiter-Glo (Promega). After a 15 min incubation at room temperature, samples were analyzed for luminescence intensity using a ViewLux High-throughput CCD imager equipped with clear filters.
Potency is the fitted concentration of half-maximal effect.

| Structure (SMILES) | activity change, negative = cytotoxic | Potency |
| --- | --- | --- |
| NCCS | 8.05% | – |
| CC1(C)Cc2c(sc(NC(=S)NC(=O)c3ccccc3)c2C(=O)O)CO1 | – | 33.2 µM (active) |
| C[C@@H](O)[C@H]1C(=O)N2C(C(=O)O)=C(S[C@@H]3CN[C@H](C(=O)N(C)C)C3)[C@H](C)[C@H]12 | – | inactive |
| CCC(=O)O[C@]1(C(=O)CO)CC[C@H]2[C@@H]3CCC4=CC(=O)CC[C@]4(C)[C@@H]3CC[C@@]21C | 1.29% | – |
| c1ccc2c(Cc3c[nH]c4ccccc34)c[nH]c2c1 | – | 14.8 µM (active) |
| CC(C)OC(=O)C(C)(C)Oc1ccc(C(=O)c2ccc(Cl)cc2)cc1 | -17% | – |
| CCC(CC)[C@H](NC(C)=O)[C@@H]1[C@H](O)[C@@H](C(=O)O)C[C@@H]1N=C(N)N | -1.04% | – |
| O=C1c2ccccc2-[n+]2ccc3c([nH]c4ccccc43)c21 | – | 1.87 µM (active) |
| CC[C@@]1(O)C[C@H](O[C@H]2C[C@H](N(C)C)[C@H](O[C@H]3C[C@H](O)[C@H](O[C@H]4CCC(=O)[C@H](C)O4)[C@H](C)O3)[C@H](C)O2)c2c(cc3c(c2O)C(=O)c2c(O)cccc2C3=O)[C@@H]1C(=O)OC | -27.8% | – |
| OC[C@H]1O[C@@H](n2cnc3c2NC=NC[C@@H]3O)C[C@H]1O | -0.833% | – |
| Cn1c(N2CCCCS2(=O)=O)nc(C(=O)NCc2ccc(F)cc2)c(O)c1=O | -1.43% | – |
| CN(C)CCC(c1ccccc1)c1ccccn1 (stereo not given) | 9.31% | – |
| NC(CO)(CO)CCc1ccc(Sc2cccc(OCc3ccccc3)c2)cc1Cl | – | 33.2 µM (active) |
| O=C(NC1CCOCC1)c1ccc(-c2cc(-c3cn[nH]c3-c3ccccn3)ccn2)cc1 | 9.19% | – |
| OC[C@H]1O[C@@H](Oc2cc(O)cc(C=Cc3ccc(O)cc3)c2)[C@H](O)[C@@H](O)[C@H]1O | 1.1% | – |
| COc1ccc(Cc2ccc(NC(N)=O)cc2)cc1-c1cccc(Cl)c1 | -13.8% | – |
| Clc1ccc(-c2nc3sccn3c2C=NOCc2ccc(Cl)c(Cl)c2)cc1 | -12.9% | – |
| NC(=O)c1cccc2[nH]c(-c3ccc([C@H]4CCCN4)cc3F)nc12 | -19.4% | – |
| CCCCCN(C)CCC(O)(P(=O)(O)O)P(=O)(O)O | 4.54% | – |
| CNC(=O)c1ccc2cc(C3(O)CCn4cncc43)ccc2c1 (stereo not given) | -7.46% | – |

| Structure (SMILES) | activity change, negative = cytotoxic | Potency |
| --- | --- | --- |
| CC(C)n1nc(-c2ccc3oc(N)nc3c2)c2c(N)ncnc21 | – | 0.0296 µM (active) |
| CCCCCNC(=O)N1CCC(CN(Cc2ccc(Cl)cc2)Cc2ccc([N+](=O)[O-])s2)C1 (stereo not given) | – | 29.6 µM (active) |
| CC(=O)N(C)C1(c2ccccc2)CCN(CCC[C@]2(c3ccc(Cl)c(Cl)c3)CCCN(C(=O)c3ccccc3)C2)CC1 | – | 18.7 µM (active) |
| C[C@H](NC(=O)c1sccc1OCc1ccc(Cl)cc1)c1ccccc1 | – | 29.6 µM (active) |
| COc1ccccc1N1CCN(CCCNc2cc(=O)n(C)c(=O)n2C)CC1 | 1.65% | – |
| NC1CCC(Nc2nc(Nc3ccc(C(=O)N4CCCCC4)cc3)c3ncn(-c4cccc(F)c4)c3n2)CC1 (stereo not given) | -2.11% | – |
| Clc1ccc(C(c2ccc(Cl)cc2)n2cc[n+](CC(OCc3ccc(Cl)cc3Cl)c3ccc(Cl)cc3Cl)c2)cc1 (stereo not given) | – | 33.2 µM (active) |
| C[N+](C)(C)CC(=O)O | 11.6% | – |
| COc1ccc(-c2coc3cc(O)ccc3c2=O)cc1 | -5.18% | – |
| C[C@@H]1CCN(C(=O)CC#N)C[C@H]1N(C)c1ncnc2[nH]ccc12 | -18.8% | – |
| CN(C)c1cc(NC(=O)CNC(C)(C)C)c(O)c2c1C[C@@H]1C[C@H]3[C@H](N(C)C)C(=O)C(C(N)=O)=C(O)[C@@]3(O)C(=O)C1=C2O | -4.87% | – |
| Cc1ccc(C(C)(O)c2nc3ccccc3s2)c(C)c1 (stereo not given) | -9.35% | – |
| CCN1CCC[C@H]1CNC(=O)c1cc(S(N)(=O)=O)ccc1OC | 10.4% | – |
| O=C(O)Cc1cccc2ccccc12 | – | inactive |
| CC(C)n1cnc2c(NCCCCCCNC(=O)OC(C)(C)C)nc(NCCO)nc21 | – | 33.2 µM (active) |
| COc1ccc2c(Oc3ccc(NC(=O)c4c(C)n(CC(C)(C)O)n(-c5ccccc5)c4=O)nc3)ccnc2c1 | -10.5% | – |
| COc1cccc([C@@H](C)NCCCc2ccccc2Cl)c1 | -22.9% | – |
| O=C(O)C=Cc1ccc(O)c(O)c1 | – | 33.2 µM (active) |
| O=C(O)CCC1CCC(c2cc(F)ccc2F)(S(=O)(=O)c2ccc(Cl)cc2)CC1 (stereo not given) | – | 14.8 µM (active) |
| O=C(O)c1cc(O)c2c(c1)C(=O)c1cccc(O)c1C2=O | -6.85% [at 92.7 µM] | – |
